Source: PubChem BioAssay (NCI)
About 83,000 compounds went through this panel and 20% of them were active in at least one assay; those are over-represented in the sample as a whole.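 Plates (96-well) were seeded with cells, treated with compound at one concentration, and incubated for 48 hours before percent growth was determined.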 Activity calls are given as the source filed them. How the source made its calls: active means growth percent below 10; inactive means the rest.

What was measured:
Assay in all cases: NCI-60 one-dose screen, 48 h (100 = growth as untreated, 0 = no growth, -100 = all killed)
Settings in all cases: 10 µM unless noted
[1] = test system: SR leukemia
[2] = test system: RPMI-8226 leukemia
[3] = test system: OVCAR-8 ovarian
[4] = test system: OVCAR-5 ovarian
[5] = test system: OVCAR-4 ovarian
[6] = test system: SK-OV-3 ovarian
[7] = test system: IGROV1 ovarian
[8] = test system: OVCAR-3 ovarian
[9] = test system: HS 578T breast
[10] = test system: NCI/ADR-RES ovarian
[11] = test system: T-47D breast
[12] = test system: BT-549 breast
[13] = test system: MDA-MB-435 melanoma
[14] = test system: SW-620 colon
[15] = test system: MCF7 breast
[16] = test system: HCT-116 colon
[17] = test system: HCC-2998 colon
[18] = test system: KM12 colon

Measured: growth

O=S(=O)(OCCOS(=O)(=O)c1ccccc1)c1ccccc1
inactive: [1] 93.7% | [2] 100% | [3] 97% | [4] 111% | [5] 101% | [6] 96.3% | [7] 105% | [8] 94.3% | [9] 108% | [10] 95.5% | [11] 105% | [12] 86.4% | [13] 107% | [14] 102% | [15] 88% | [16] 87.4% | [17] 72.8%

O=[n+]1ccn([O-])c2ccccc21
inactive: [1] 78.3% | [2] 78.9% | [3] 121% | [4] 93.1% | [5] 106% | [6] 109% | [7] 106% | [8] 101% | [9] 89.4% | [10] 103% | [11] 92.4% | [12] 92.5% | [13] 101% | [14] 93.9% | [15] 95.8% | [16] 95.7% | [17] 108% | [18] 99%

CCN1CCCC(N2c3ccccc3Sc3ccccc32)C1 (configuration not stated)
inactive: [1] 96.3% | [2] 95.5% | [3] 102% | [4] 106% | [5] 97.9% | [6] 111% | [7] 91.3% | [8] 98.5% | [9] 99.6% | [10] 99.7% | [11] 95.6% | [12] 116% | [13] 109% | [14] 105% | [15] 105% | [16] 90.3% | [17] 103% | [18] 102%

C=CC(C)C(C)(C)O (configuration not stated)
inactive: [1] 97.6% | [2] 109% | [3] 108% | [4] 98.7% | [5] 113% | [6] 106% | [7] 102% | [8] 102% | [9] 96.3% | [10] 98.3% | [11] 89.2% | [12] 97.3% | [13] 102% | [14] 101% | [15] 101% | [16] 93.9% | [17] 106% | [18] 101%

COc1cccc(C(=O)NNC(=O)c2cccc3ccccc23)c1
inactive: [1] 113% | [2] 105% | [3] 105% | [4] 125% | [5] 109% | [6] 100% | [7] 131% | [8] 121% | [9] 114% | [10] 107% | [11] 95.4% | [12] 110% | [13] 113% | [14] 107% | [15] 109% | [16] 108% | [17] 102% | [18] 115%

S=C(NCc1ccccc1)N1CCC(CCCC2CCN(C(=S)NCc3ccccc3)CC2)CC1
inactive: [1] 93.2% | [2] 75.5% | [3] 96.4% | [4] 121% | [5] 76.9% | [6] 100% | [7] 117% | [8] 95% | [9] 108% | [10] 99.3% | [11] 71.8% | [12] 98.2% | [13] 101% | [14] 108% | [15] 82.3% | [16] 85.5% | [17] 123% | [18] 95.9%

Nc1ccc2ccccc2c1-c1c(N)ccc2ccccc12
active: [1] 4.26% | [8] 5.64% | [13] -4.5%
inactive: [2] 24.9% | [3] 44% | [4] 57.1% | [5] 66% | [6] 30.8% | [7] 45.8% | [9] 35.6% | [10] 16.5% | [11] 32.2% | [12] 61.5% | [14] 24.3% | [15] 19.6% | [16] 24.9% | [17] 66.3% | [18] 25.7%

CC1(C)OC(=O)CC1=O
inactive: [1] 89% | [2] 93.4% | [3] 97.4% | [4] 101% | [5] 106% | [6] 91.6% | [7] 107% | [8] 113% | [9] 96.6% | [10] 105% | [11] 82% | [12] 98.1% | [13] 104% | [14] 100% | [15] 99.3% | [16] 103% | [17] 100% | [18] 102%

CNc1ccccc1C(=O)N/N=C/C=C/c1ccccc1
active: [1] 2.42% | [3] 6.6% | [6] 7.51% | [8] -23.7% | [10] 3.92% | [13] -43.1%
inactive: [2] 25.1% | [4] 47.1% | [5] 85.6% | [7] 23% | [9] 16.5% | [11] 29.5% | [12] 47.3% | [14] 20.2% | [15] 12.2% | [16] 21.6% | [17] 42.2% | [18] 22.2%

CC(=O)OCC1CCC(COC(C)=O)CC1 (configuration not stated)
inactive: [1] 95.7% | [2] 103% | [3] 106% | [4] 106% | [5] 111% | [6] 87.9% | [7] 105% | [8] 102% | [9] 106% | [10] 99.2% | [11] 93% | [12] 112% | [13] 103% | [14] 109% | [15] 90.9% | [16] 103% | [17] 91.5% | [18] 99.2%

Nc1ccc(F)c(Cl)c1F
inactive: [1] 101% | [2] 93.7% | [3] 108% | [4] 98.8% | [5] 112% | [6] 113% | [7] 116% | [8] 111% | [9] 96.4% | [10] 105% | [11] 102% | [12] 88.8% | [13] 109% | [14] 104% | [15] 102% | [16] 94.9% | [17] 100% | [18] 108%

CC(=O)NNC(=S)/N=C\C(C(=O)c1ccccc1)=C(/O)c1ccccc1
inactive: [1] 102% | [2] 104% | [3] 102% | [4] 97.2% | [5] 114% | [6] 91.8% | [7] 95% | [8] 109% | [9] 106% | [10] 99% | [11] 87.8% | [12] 92.7% | [13] 109% | [14] 110% | [15] 93.6% | [16] 96.5% | [17] 102% | [18] 99.4%

Oc1ccc(N=Cc2ccc(OCc3ccccc3)cc2)cc1
inactive: [1] 97.4% | [2] 96.7% | [3] 96.3% | [4] 111% | [5] 95.2% | [6] 112% | [7] 108% | [8] 103% | [9] 104% | [10] 95.6% | [11] 103% | [12] 84.6% | [13] 88.4% | [14] 96.1% | [15] 99.1% | [16] 106% | [17] 112%

N#C/C(=C\NC(=S)N=Nc1c(O)[nH]c2ccccc12)c1nc2ccccc2s1
inactive: [1] 77.3% | [2] 97% | [3] 96% | [4] 105% | [5] 93.7% | [6] 92.8% | [7] 85.4% | [8] 103% | [9] 94.6% | [10] 103% | [11] 71.6% | [12] 101% | [13] 108% | [14] 93% | [15] 76% | [16] 92.3% | [17] 113%

OCCNc1ccccc1
inactive: [1] 93.2% | [2] 105% | [3] 102% | [4] 107% | [5] 101% | [6] 105% | [7] 110% | [8] 105% | [9] 101% | [10] 100% | [11] 98.7% | [12] 97.4% | [13] 107% | [14] 108% | [15] 97.1% | [16] 89.9% | [17] 105% | [18] 101%

O=C(O)c1cc(I)ccc1O
inactive: [1] 103% | [2] 107% | [3] 109% | [4] 97.5% | [5] 107% | [6] 103% | [7] 114% | [8] 116% | [9] 111% | [10] 98% | [11] 112% | [12] 85.9% | [13] 100% | [14] 116% | [15] 95.7% | [16] 111% | [17] 95.1% | [18] 108%

O=C(c1ccc(Cl)cc1)N1CCCCC1
inactive: [1] 96.9% | [2] 102% | [3] 106% | [4] 102% | [5] 113% | [6] 105% | [7] 105% | [8] 112% | [9] 23.2% | [10] 102% | [11] 91.5% | [12] 105% | [13] 101% | [14] 99.8% | [15] 92.9% | [16] 99.9% | [17] 107%
